# Laboratory results from the supplement of paper PMC9844399.
# Where a name gives a salt, the structure may show the parent alone.
# Tested on: HeLa
# Test: nuclear count per well, robust Z-score vs DMSO; higher = more cells (less toxicity)
# Conditions: 10 µM; 6 h
# 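Further: Hoechst-stained nuclei counted by automated confocal imaging of four fields per well in 384-well plates, with the robust Z-score based on the per-plate DMSO median and robust SD.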
row,Structure (SMILES),nuclear count per well
1,C[C@H](CCC(=O)NCCS(=O)(=O)O)[C@H]1CC[C@H]2[C@@H]3[C@@H](O)C[C@@H]4C[C@H](O)CC[C@]4(C)[C@H]3CC[C@]12C [Tauroursodeoxy cholic acid dihydrate],0.21
2,C/C(=C\C(=O)OCCCCCCCCC(=O)O)C[C@@H]1OC[C@H](C[C@@H]2O[C@H]2[C@@H](C)[C@H](C)O)[C@@H](O)[C@H]1O [Mupirocin],-1.07
3,C[C@H]1c2cccc(O)c2C(=O)C2=C(O)[C@]3(O)C(=O)C(C(N)=O)=C(O)[C@@H](N(C)C)[C@@H]3[C@@H](O)[C@@H]21 [Doxycycline Monohydrate],-0.308
4,O=C1O[C@H]([C@@H](O)CO)C(O)=C1O [L-Ascorbic Acid],0.672
5,CN1CCC(=C2c3ccccc3C=Cc3ccccc32)CC1,-0.305
6,Clc1cccc(Nc2nnc(-c3ccccc3)c3ccccc23)c1,-0.0928
7,COC(=O)Nc1nc2cc(C(=O)c3ccccc3)ccc2[nH]1 [Mebendazole],-3.08
8,CCCCCCCCCCCCCCCC(=O)N[C@@H](COP(=O)(O)O)C(=O)O,-0.988
9,CC(C)NCC(O)COc1ccc(CC(N)=O)cc1 (stereo not given),0.069
10,CC(C)[C@H](NC(=O)CNC(=O)OC(C)(C)C)C(=O)N[C@H](C=O)C(C)C,0.605
11,O=P(O)(O)C(Sc1ccc(Cl)cc1)P(=O)(O)O [Tiludronate Disodium],1.66
12,CC(C)[C@H](N)C(=O)OCCOCn1cnc2c(=O)nc(N)[nH]c21,0.9
13,CN1CCc2cccc3c2[C@H]1Cc1ccc(O)c(O)c1-3,-0.0769
14,CNC(=O)[C@H]1O[C@@H](n2cnc3c(NCc4cccc(I)c4)ncnc32)[C@H](O)[C@@H]1O,-1.23
15,CC(O)(P(=O)(O)O)P(=O)(O)O [Etidronate Disodium],-0.519
16,CNS(=O)(=O)Cc1ccc2[nH]cc(CCN(C)C)c2c1 [Sumatriptan Succinate],-0.257
17,Cc1ccc(C)c(OCCCC(C)(C)C(=O)O)c1 [Gemfibrozil],-0.452
18,C[C@@H]1COCCN1c1cc(=O)n2c(n1)N(Cc1cncc(Cl)c1)[C@H](C(F)(F)F)CC2,-0.175

row,Structure (SMILES),nuclear count per well
1,CNC(=O)c1cc(Oc2ccc(NC(=O)Nc3ccc(Cl)c(C(F)(F)F)c3)cc2)ccn1 [Sorafenib Tosylate],1.02
2,OC[C@H]1NC[C@@H](O)[C@@H](O)[C@@H]1O [1-Deoxymannojirimycin hydrochloride],-0.36
3,Clc1ccc(-c2nc3sccn3c2/C=N/OCc2ccc(Cl)c(Cl)c2)cc1,1.73
4,C=CC[N+]1([C@H]2C[C@H]3[C@@H]4CC[C@H]5C[C@H](O)[C@@H](N6CCOCC6)C[C@]5(C)[C@H]4CC[C@]3(C)[C@H]2OC(C)=O)CCCC1 [Rocuronium Bromide],1.14
5,CC(C)(C(=O)O)c1ccc(C(O)CCCN2CCC(C(O)(c3ccccc3)c3ccccc3)CC2)cc1 (stereo not given),-1.47
6,NNC(=O)c1ccncc1 [Isoniazid],-0.0369
7,Nc1nc(=O)[nH]cc1F [Flucytosine],0.644
8,COc1cc(NC(C)CCCN)c2ncccc2c1 (stereo not given) [Primaquine bisphosphate],-1.23
9,C=CCNc1ncnc2ccc(Br)cc12,-1.19
10,CCN1CC(CCN2CCOCC2)C(c2ccccc2)(c2ccccc2)C1=O (stereo not given),0.0687
11,CCCCOc1cc(CC2CNC(=O)N2)ccc1OC (stereo not given),0.226
12,CCCCC[C@H](O)/C=C/[C@@H]1[C@H]2C/C(=C/CCCC(=O)O)C[C@H]2C[C@H]1O [Carbacyclin],1.22
13,O=C1C(O)=C([C@H]2CC[C@H](c3ccc(Cl)cc3)CC2)C(=O)c2ccccc21 [Atovaquone],1.13
14,Cc1cn([C@H]2C[C@H](N=[N+]=[N-])[C@@H](CO)O2)c(=O)[nH]c1=O [Zidovudine],0.258
15,Clc1ccc(C(c2ccc(Cl)cc2)[n+]2ccn(CC(OCc3ccc(Cl)cc3Cl)c3ccc(Cl)cc3Cl)c2)cc1 (stereo not given) [Calmidazolium chloride],0.978
16,CC[C@]1(O)C[C@@H]2CN(CCc3c([nH]c4ccccc34)[C@@](C(=O)OC)(c3cc4c(cc3OC)N(C)[C@H]3[C@@](O)(C(=O)OC)[C@H](OC(C)=O)[C@]5(CC)C=CCN6CC[C@]43[C@@H]65)C2)C1 [Vinblastine],-2.14
17,CC/C=C\C/C=C\C/C=C\CCCCCCCCCC(=O)O [Eicosatrienoic acid (20:3 n-3)],1.23
